Measurements from PubChem BioAssay (NCATS).
Results filed as inconclusive are left out. Unmarked numbers belong to inactive results. Calls of active or inactive are those of the source. Calls come from the whole dose curve; as a rule, active = well fitted cell-killing curve with a large enough effect; inconclusive = small, poorly fitted or top-dose-only effect, or effect the other way; inactive = flat fitted curve, though single readings scatter.

tested on: Hek293T; test: Primary qHTS to identify gynecologic anti-cancer compounds using libraries of approved drugs and bioactive compounds (AID 1345084); conditions: Gynecologic cancer cell panel viability, ATPlite luminescence, 48 h, control line for the selectivity index; series mostly up to 57.5 µM; activity change, negative = cytotoxicity: at the top concentration; note: nearly all actives have a fitted effect of over 55% in size
Procedure, shortened: (§1)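 Cytotoxicity screen measuring ATP content by luciferase luminescence. Each compound is applied at five concentrations for 48 h at 37 C with 5% CO2.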
% is set by controls: 0 for no effect and ±100 for the full control effect; potency is the fitted concentration of half-maximal effect.

| SMILES | activity change, negative = cytotoxicity | Potency |
| --- | --- | --- |
| COc1ccc(Cl)c(Nc2ncnc3cc(OCC4CCN(C)CC4)c(OC)cc23)c1 | 8.26% | – |
| Cc1nc(-c2cn3c(n2)-c2ccc(-c4cnn(C(C)(C)C(N)=O)c4)cc2OCC3)n(C(C)C)n1 | – | 15.8 µM (active) |
| CC(C)=C1C[C@@]2(C)C(=CC1=O)CC[C@@H](OC(=O)/C(C)=C/CO)[C@@H]2C | -33% [at 38.5 µM] | – |

tested on: JEG-3; test: as above; conditions: Gynecologic cancer cell panel viability, ATPlite luminescence, 48 h; series mostly up to 57.5 µM; activity change, negative = cytotoxicity: at the top concentration
Procedure, shortened: as §1

| SMILES | activity change, negative = cytotoxicity | Potency |
| --- | --- | --- |
| CNc1ccc([N+](=O)[O-])c(Nc2ccc3[nH]ncc3c2)n1 | -27.3% | – |
| Cn1nc(-c2ccc(C(F)(F)F)cc2)nc2c(=O)n(C)c(=O)nc1-2 | – | 10 µM (active) |
| Cc1[nH]c2ccc(F)cc2c1-c1nc2c3cccnc3c3ncccc3c2[nH]1 | -12.7% | – |
| COc1cc(O)c2c(c1)/C=C/C[C@H](O)[C@H](O)C(=O)/C=C\C[C@H](C)OC2=O | -9.68% | – |
| C[C@H](Nc1ncnc2nc[nH]c12)c1cc2cccc(Cl)c2c(=O)n1-c1ccccc1 | -9.85% | – |
| Cc1csc2c(N[C@@H](C)CN3CCN(S(=O)(=O)c4ccc(Cl)c(Cl)c4)CC3)ncnc12 | 0.153% | – |
| C=C1CC2OC(=O)C(COC)C2C(OC(=O)/C(C)=C\C)CC2(C)OC1=CC2=O (stereo not drawn) | -16.8% [at 38.5 µM] | – |
| N#CSc1cc(SC#N)c(N)nc1N | 10.3% [at 11.6 µM] | – |
| C/C=C/C=C/C=C/C(=O)O[C@@H]1C=C2COC(=O)[C@]2(O)[C@@]2(C)CCCC(C)(C)[C@H]12 | 1.18% [at 25.3 µM] | – |
| CS/C=C/C(=O)O[C@@H]1CCC2=CC(=O)C(=C(C)C)C[C@]2(C)[C@H]1C | 17.4% [at 38.5 µM] | – |
| Cn1cc(-c2ccc(S(=O)(=O)n3ccc(/C=C/C(=O)Nc4ccccc4N)c3)cc2)cn1 | – | 10 µM (active) |
| CNC1CN(c2ccc3c(=O)c(C(=O)O)cn(-c4nccs4)c3n2)CC1OC (stereo not drawn) | -9.7% [at 11.6 µM] | – |
| CC(C)S(=O)(=O)NC[C@H](C)c1ccc(-c2ccc(CCNS(C)(=O)=O)cc2)cc1 | -3.43% | – |
| NCCOc1cc(C(=O)Nc2cc(OCCN)c3ccccc3n2)nc(C(=O)Nc2cc(OCCN)c3ccccc3n2)c1 | -17.3% | – |
| Cc1cc(-c2nc(-c3ccc(OC(F)(F)F)cc3)no2)nn1Cc1ccnc(N2CCN(C3CC3)CC2)c1 | -16.1% | – |
| COc1ccc(Cl)c(Nc2ncnc3cc(OCC4CCN(C)CC4)c(OC)cc23)c1 | 8.92% | – |
| C=C1C(=O)O[C@H]2C3=C(C)CCC[C@]3(C)C(=O)C[C@@H]12 | 4.67% | – |
| COc1cc(/C=C2\CCCN([C@@H](C)c3ccc(F)cc3)C2=O)ccc1-n1cnc(C)c1 | -2.92% | – |
| COc1cc2c(cc1NS(=O)(=O)c1ccc(Br)cc1C)n(C)c(=O)n2C | -7.96% | – |
| COc1cc([C@H]2O[C@H](c3cc(OC)c4c(c3)OCO4)[C@H](C)[C@H]2C)cc(OC)c1OC | 8.82% [at 25.3 µM] | – |
| COc1cc2c(NC3CCN(C(C)C)CC3)nc(N3CCC(F)(F)CC3)nc2cc1OCCCN1CCCC1 | – | 22.4 µM (active) |
| CC(C)=C1C[C@@]2(C)C(=CC1=O)CC[C@@H](OC(=O)/C(C)=C/CO)[C@@H]2C | -3.77% [at 38.5 µM] | – |
| COc1cc(Br)c(S(=O)(=O)Nc2ccc(Cl)c(O[C@@H]3CCN(C)C3)c2)cc1OC | 11.7% | – |
| Cn1cc(-c2cnn3c(N)c(Br)c(C4CCCNC4)nc23)cn1 (stereo not drawn) | 23.8% | – |
| COc1cc(N2CCC(N3CCN(C)CC3)CC2)ccc1Nc1ncc(Cl)c(Nc2ccccc2P(C)(C)=O)n1 | -23.9% | – |

tested on: OV90; test: as above; conditions: Gynecologic cancer cell panel viability, ATPlite luminescence, 48 h; series mostly up to 57.5 µM; activity change, negative = cytotoxicity: at the top concentration
Procedure, shortened: as §1

| SMILES | activity change, negative = cytotoxicity | Potency |
| --- | --- | --- |
| CNc1ccc([N+](=O)[O-])c(Nc2ccc3[nH]ncc3c2)n1 | -0.79% | – |
| C=C1C(=O)O[C@@H]2C3C(=C(C)[C@@H](O)[C@@H](OC(=O)/C(=C/C)COC(C)=O)[C@@H]12)C(=O)[C@H]1O[C@@]31C (stereo partly drawn) | 15.1% [at 25.3 µM] | – |
| Cc1[nH]c2ccc(F)cc2c1-c1nc2c3cccnc3c3ncccc3c2[nH]1 | – | 5.62 µM (active) |
| Cc1c(NC(=O)OCC2COCCN2)cn2ncnc(Nc3ccc4c(cnn4Cc4cccc(F)c4)c3)c12 (stereo not drawn) | -4.99% | – |
| C[C@H](Nc1ncnc2nc[nH]c12)c1cc2cccc(Cl)c2c(=O)n1-c1ccccc1 | -25.9% | – |
| C=C1CC2OC(=O)C(COC)C2C(OC(=O)/C(C)=C\C)CC2(C)OC1=CC2=O (stereo not drawn) | -20.2% [at 38.5 µM] | – |
| N#CSc1cc(SC#N)c(N)nc1N | 2.64% [at 11.6 µM] | – |
| C/C=C/C=C/C=C/C(=O)O[C@@H]1C=C2COC(=O)[C@]2(O)[C@@]2(C)CCCC(C)(C)[C@H]12 | -21.7% [at 25.3 µM] | – |
| CS/C=C/C(=O)O[C@@H]1CCC2=CC(=O)C(=C(C)C)C[C@]2(C)[C@H]1C | -7.2% [at 38.5 µM] | – |
| Cn1cc(-c2ccc(S(=O)(=O)n3ccc(/C=C/C(=O)Nc4ccccc4N)c3)cc2)cn1 | – | 15.8 µM (active) |
| CNC1CN(c2ccc3c(=O)c(C(=O)O)cn(-c4nccs4)c3n2)CC1OC (stereo not drawn) | -6.73% [at 11.6 µM] | – |
| NCCOc1cc(C(=O)Nc2cc(OCCN)c3ccccc3n2)nc(C(=O)Nc2cc(OCCN)c3ccccc3n2)c1 | -15.9% | – |
| C=C(NC(=O)C(=C)NC(=O)c1csc(C2=NC3c4csc(n4)C4NC(=O)c5csc(n5)C(C(C)(O)C(C)O)NC(=O)C5CSC(=N5)/C(=C/C)NC(=O)C(C(C)O)NC(=O)c5csc(n5)C3(CC2)NC(=O)C(C)NC(=O)C(=C)NC(=O)C(C)NC(=O)C(C(C)CC)NC2C=Cc3c(C(C)O)cc(nc3C2O)C(=O)OC4C)n1)C(N)=O (stereo not drawn) | -12.2% | – |
| CC1(C)CC[C@]2(C(=O)O)CC[C@]3(C)C(=CCC4[C@@]5(C)C[C@@H](O)[C@H](O)C(CO)(CO)C5CC[C@]43C)C2[C@@H]1O (stereo partly drawn) | 23.2% [at 25.3 µM] | – |
| COc1cc(/C=C2\CCCN([C@@H](C)c3ccc(F)cc3)C2=O)ccc1-n1cnc(C)c1 | -25.9% | – |
| COc1cc([C@H]2O[C@H](c3cc(OC)c4c(c3)OCO4)[C@H](C)[C@H]2C)cc(OC)c1OC | – | 8.91 µM (active) |
| COc1cc2c(NC3CCN(C(C)C)CC3)nc(N3CCC(F)(F)CC3)nc2cc1OCCCN1CCCC1 | – | 11.2 µM (active) |
| CC(C)=C1C[C@@]2(C)C(=CC1=O)CC[C@@H](OC(=O)/C(C)=C/CO)[C@@H]2C | -3.05% [at 38.5 µM] | – |
| COC1C(O)C(OC2CCC3(C)C(CCC45CCC6C7(COC(=O)C7)OC4(O)C6(C)CCC35)C2)OC(C)C1OC1OC(CO)C(OC2OC(CO)C(O)C(O)C2O)C(O)C1O (stereo not drawn) | -0.158% [at 11.6 µM] | – |
| Cn1cc(-c2cnn3c(N)c(Br)c(C4CCCNC4)nc23)cn1 (stereo not drawn) | -0.692% | – |
